Experimental data reported in PubChem BioAssay (Tox21).
“And” between values parts separate entries of the source, which are not always exact repeats. Equal entries are not always repeated. A structure can be active in one record and inactive in another. The source made the active and inactive calls. Unless noted, calls come from the whole dose curve; as a rule, active = well fitted curve in the direction sought with a large enough effect in the repeat runs; inconclusive = weak or mixed curves; inactive = no such curve, though single readings can be large; an effect the other way counts as inactive or inconclusive.

Legend:
[1] = qHTS assay for identifying genotoxic compounds that show differential cytotoxicity against isogenic chicken DT40 cell lines with known DNA damage response pathways - wild type cell line (AID 743012); note: potency is the fitted concentration of half-maximal effect; nearly all actives have a fitted effect of over 60% in size
How it was run: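 Parental DNA repair-proficient DT40 cells, 300 per well, were pre-incubated ~0.5 h at 37 C/5% CO2, pin-dosed with compounds in DMSO, then incubated 40 h. Viability was read as CellTiter-Glo luminescence after 30 min at room temperature.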

[2] = qHTS assay for identifying genotoxic compounds that show differential cytotoxicity against isogenic chicken DT40 cell lines with known DNA damage response pathways - Rev3 mutant cell line (AID 743014); note: nearly all actives have a fitted effect of over 55% in size; note: potency is the fitted concentration of half-maximal effect
[3] = qHTS assay for identifying genotoxic compounds that show differential cytotoxicity against isogenic chicken DT40 cell lines with known DNA damage response pathways - Rad54/Ku70 mutant cell line (AID 743015); note: nearly all actives have a fitted effect of over 60% in size; note: potency is the fitted concentration of half-maximal effect
[4] = qHTS assay to identify small molecule antagonists of the androgen receptor (AR) signaling pathway - cell viability counter screen (AID 743033; note: nearly all actives have a fitted effect of over 45% in size; note: potency is the fitted concentration of half-maximal effect)
[5] = target: Androgen receptor (Homo sapiens) (UniProt P10275); experiment: qHTS assay to identify small molecule antagonists of the androgen receptor (AR) signaling pathway (AID 743035; active = well fitted inhibition curve with a large enough effect in the signal ratio in the repeat runs, not every such curve was filed as active; inconclusive = weak or mixed curves, or effect the other way; inactive = no such curve, though single readings can be large or run the other way; the % refers to the signal ratio; note: potency is the fitted concentration of half-maximal effect)
Androgen receptor (Homo sapiens), sequence (P10275 whole entry, looked up): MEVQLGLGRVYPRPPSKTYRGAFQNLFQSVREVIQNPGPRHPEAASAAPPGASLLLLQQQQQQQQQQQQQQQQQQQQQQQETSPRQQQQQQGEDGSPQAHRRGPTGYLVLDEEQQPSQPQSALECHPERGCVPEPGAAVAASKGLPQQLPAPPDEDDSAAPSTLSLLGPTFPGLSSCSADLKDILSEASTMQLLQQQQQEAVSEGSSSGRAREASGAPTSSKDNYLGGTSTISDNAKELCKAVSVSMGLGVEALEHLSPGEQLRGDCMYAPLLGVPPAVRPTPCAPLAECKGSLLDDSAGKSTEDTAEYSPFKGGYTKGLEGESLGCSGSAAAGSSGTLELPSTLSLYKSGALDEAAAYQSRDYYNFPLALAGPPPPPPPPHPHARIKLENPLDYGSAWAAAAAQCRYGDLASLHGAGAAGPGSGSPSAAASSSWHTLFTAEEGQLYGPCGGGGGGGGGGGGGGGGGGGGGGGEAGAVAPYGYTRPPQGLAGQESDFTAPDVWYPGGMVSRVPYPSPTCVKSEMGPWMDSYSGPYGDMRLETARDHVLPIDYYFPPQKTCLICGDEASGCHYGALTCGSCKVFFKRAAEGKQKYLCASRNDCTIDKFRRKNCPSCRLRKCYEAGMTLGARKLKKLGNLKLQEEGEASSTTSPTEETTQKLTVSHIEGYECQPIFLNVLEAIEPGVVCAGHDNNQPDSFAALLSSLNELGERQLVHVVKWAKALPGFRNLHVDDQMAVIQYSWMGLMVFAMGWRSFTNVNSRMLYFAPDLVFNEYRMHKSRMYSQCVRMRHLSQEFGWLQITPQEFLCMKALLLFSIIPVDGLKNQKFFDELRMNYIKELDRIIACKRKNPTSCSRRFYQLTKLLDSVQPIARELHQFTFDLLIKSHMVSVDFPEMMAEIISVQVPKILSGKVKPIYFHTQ
How it was run: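 HEK293 cells stably carrying a UAS-driven beta-lactamase reporter (AR-UAS-bla GripTite) were plated for 4 h at 37C, then given compound and the agonist R1881 and incubated 16 h. Reporter activity was read by LiveBLAzer B/G FRET fluorescence after 2 h at room temperature.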

[6] = target: Androgen receptor (Homo sapiens) (UniProt P10275); experiment: qHTS assay to identify small molecule agonists of the androgen receptor (AR) signaling pathway using the MDA cell line (AID 743040; note: nearly all actives have a fitted effect of over 20% in size)
How it was run: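 Luminescence from ONE-Glo, read after 30 min at room temperature, reflects MMTV-driven luciferase in MDA-kb2 cells (AR- and GR-responsive). Treatment lasted 16 h at 37C, 0% CO2.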

[7] = qHTS assay to identify small molecule antagonists of the androgen receptor (AR) signaling pathway using the MDA cell line - cell viability counter screen (AID 743041; note: nearly all actives have a fitted effect of over 45% in size)
How it was run: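 Viability counter screen run alongside the AR antagonist reporter: cells seeded 5 h before compound, R1881 added, 16 h incubation at 37C without CO2, fluorescent CellTiter-Fluor signal quantified.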

[8] = target: Androgen receptor (Homo sapiens) (UniProt P10275); experiment: qHTS assay to identify small molecule antagonists of the androgen receptor (AR) signaling pathway using the MDA cell line (AID 743042; note: nearly all actives have a fitted effect of over 55% in size; note: potency is the fitted concentration of half-maximal effect)
How it was run: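 MDA-kb2 cells (human breast carcinoma, stably carrying an MMTV-luciferase reporter responsive to AR and GR) were plated at 3,000 cells/well and preincubated 5 hr at 37C, then given compound plus R1881 agonist for 16 h. ONE-Glo luminescence was read.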

[9] = qHTS assay to identify small molecule antagonists of the thyroid receptor (TR) signaling pathway - cell viability counter screen (AID 743064); note: nearly all actives have a fitted effect of over 50% in size; note: potency is the fitted concentration of half-maximal effect
How it was run: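 Same-well viability check: GH3.TRE-Luc cells stimulated with 1 nM T3 alongside test compound for 23.5 h, followed by CellTiter-Fluor fluorescence.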

[10] = qHTS assay to identify small molecule antagonists of the thyroid receptor (TR) signaling pathway (AID 743065); note: nearly all actives have a fitted effect of over 55% in size; note: potency is the fitted concentration of half-maximal effect
How it was run: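 GH3.TRE-Luc rat pituitary cells carrying two TR response elements driving luciferase were plated for 4 h, given compound plus 1 nM T3 (final), and incubated 23.5 h at 37 C. ONE-Glo luminescence measured reporter inhibition; CellTiter-Fluor fluorescence tracked cytotoxicity.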

[11] = test system: thyroid hormone receptor (rat, GH3 cells); experiment: qHTS assay to identify small molecule agonists of the thyroid receptor (TR) signaling pathway (AID 743066; calls by dose curve)
[12] = qHTS assay to identify small molecule antagonists of the estrogen receptor alpha (ER-alpha) signaling pathway - cell viability counter screen (AID 743074; calls by dose curve;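 note: HEK293 cells carrying ER-alpha-UAS-bla reporter stimulated with 17beta-estradiol; nearly all actives have a fitted effect of over 45% in size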; note: potency is the fitted concentration of half-maximal effect)
[13] = target: Estrogen receptor (Homo sapiens) (UniProt P03372); experiment: qHTS assay to identify small molecule agonists of the estrogen receptor alpha (ER-alpha) signaling pathway (AID 743075; calls by dose curve; note: potency is the fitted concentration of half-maximal effect)
Estrogen receptor (Homo sapiens), sequence (P03372 whole entry, looked up): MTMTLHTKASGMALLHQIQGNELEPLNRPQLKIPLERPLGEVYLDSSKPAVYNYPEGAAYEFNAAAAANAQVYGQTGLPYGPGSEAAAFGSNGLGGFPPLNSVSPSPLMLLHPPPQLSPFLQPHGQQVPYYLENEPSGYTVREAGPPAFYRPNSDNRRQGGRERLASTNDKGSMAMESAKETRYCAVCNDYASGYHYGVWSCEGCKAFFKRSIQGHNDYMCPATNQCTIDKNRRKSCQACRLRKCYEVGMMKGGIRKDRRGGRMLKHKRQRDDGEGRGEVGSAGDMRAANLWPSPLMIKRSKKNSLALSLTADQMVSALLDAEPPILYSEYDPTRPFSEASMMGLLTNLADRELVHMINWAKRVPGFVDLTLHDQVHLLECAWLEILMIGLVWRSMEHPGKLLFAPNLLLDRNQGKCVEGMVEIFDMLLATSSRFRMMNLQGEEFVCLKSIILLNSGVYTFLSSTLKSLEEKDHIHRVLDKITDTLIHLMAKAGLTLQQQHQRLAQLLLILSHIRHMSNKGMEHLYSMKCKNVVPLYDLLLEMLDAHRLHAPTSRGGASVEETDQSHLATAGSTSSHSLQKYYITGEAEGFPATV

[14] = qHTS assay to identify small molecule antagonists of the estrogen receptor alpha (ER-alpha) signaling pathway using the BG1 cell line (AID 743080; calls by dose curve;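 note: BG1 cells stimulated with 17beta-estradiol alongside compound; nearly all actives have a fitted effect of over 25% in size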; note: potency is the fitted concentration of half-maximal effect)
How it was run: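 BG1-Luc-4E2 cells (endogenous full-length ER-alpha, 4xERE luciferase) hormone-starved 5 days in charcoal-stripped FBS, plated 4,000/well for 24 h, then compound plus 17beta-estradiol for 21.5 h at 37 C; ONE-Glo luminescence read.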

[15] = qHTS assay to identify small molecule antagonists of the estrogen receptor alpha (ER-alpha) signaling pathway using the BG1 cell line - cell viability counter screen (AID 743081);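 note: compound given together with 17beta-estradiol as the ER stimulus; series mostly up to about 70 µM; nearly all actives have a fitted effect of over 45% in size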
[16] = qHTS assay to identify small molecule antagonists of the glucocorticoid receptor (GR) signaling pathway - cell viability counter screen (AID 720693); note: nearly all actives have a fitted effect of over 55% in size; note: potency is the fitted concentration of half-maximal effect
Aromatase (Homo sapiens) = Aromatase (Homo sapiens) (UniProt P11511); experiment: qHTS assay to identify aromatase inhibitors (AID 743083); note: nearly all actives have a fitted effect of over 55% in size; note: potency is the fitted concentration of half-maximal effect
Aromatase (Homo sapiens), sequence (P11511 whole entry, looked up): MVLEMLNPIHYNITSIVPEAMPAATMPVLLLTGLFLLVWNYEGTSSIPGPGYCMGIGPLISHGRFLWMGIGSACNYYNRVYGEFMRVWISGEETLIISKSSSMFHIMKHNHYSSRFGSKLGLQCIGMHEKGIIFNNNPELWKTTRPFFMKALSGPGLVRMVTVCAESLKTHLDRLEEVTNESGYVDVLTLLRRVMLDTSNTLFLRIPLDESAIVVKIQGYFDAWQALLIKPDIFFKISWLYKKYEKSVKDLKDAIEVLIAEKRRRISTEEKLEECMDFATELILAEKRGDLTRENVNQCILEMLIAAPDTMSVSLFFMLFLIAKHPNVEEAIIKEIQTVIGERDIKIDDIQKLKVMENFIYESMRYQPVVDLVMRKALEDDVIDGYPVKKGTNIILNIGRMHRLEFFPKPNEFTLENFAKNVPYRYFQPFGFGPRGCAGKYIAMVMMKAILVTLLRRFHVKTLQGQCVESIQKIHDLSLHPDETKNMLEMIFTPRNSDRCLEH

[17] = target: Estrogen receptor (Homo sapiens) (UniProt P03372); experiment: qHTS assay to identify small molecule agonists of the estrogen receptor alpha (ER-alpha) signaling pathway using the BG1 cell line (AID 743079); note: nearly all actives have a fitted effect of over 20% in size; note: potency is the fitted concentration of half-maximal effect
[18] = target: Estrogen receptor (Homo sapiens) (UniProt P03372); experiment: qHTS assay to identify small molecule antagonists of the estrogen receptor alpha (ER-alpha) signaling pathway (AID 743069; active = well fitted curve in the direction sought with a large enough effect in the signal ratio in the repeat runs, not every such curve was filed as active; inconclusive = weak or mixed curves, or effect the other way; inactive = no such curve, though single readings can be large or run the other way; the % refers to the signal ratio; note: potency is the fitted concentration of half-maximal effect)
How it was run: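 Estradiol-stimulated ER-alpha-UAS-bla HEK293 cells, 18 hr compound exposure at 37C. LiveBLAzer B/G substrate, 2 hr RT, fluorescence read.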

[19] = target: Androgen receptor (Homo sapiens) (UniProt P10275); experiment: qHTS assay to identify small molecule agonists of the androgen receptor (AR) signaling pathway (AID 743036; active = well fitted activation curve with a large enough effect in the signal ratio in the repeat runs, with a control signal flat, not every such curve was filed as active; inconclusive = weak or mixed curves, or effect the other way; inactive = no such curve, though single readings can be large or run the other way; the % refers to the signal ratio)
How it was run: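 Agonist activity was scored by beta-lactamase reporter fluorescence in stably transfected HEK293 cells exposed to compounds for 16 h at 37C and 5% CO2. Substrate loading took 2 h at room temperature.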

Measured: Potency

C[C@@H]1O[C@@H](O[C@H]2C[C@@H](O)[C@]3(CO)[C@H]4[C@H](O)C[C@]5(C)[C@@H](C6=CC(=O)OC6)CC[C@]5(O)[C@@H]4CC[C@]3(O)C2)[C@H](O)[C@H](O)[C@H]1O
active: [1] 2.11 µM and 1.88 µM and 1.3 µM | [2] 2.11 µM and 1.88 µM and 517 nM | [3] 1.88 µM and 580 nM | [4] 67.4 nM and 53.5 nM and 11.7 nM | [5] 213 nM and 190 nM and 46.5 nM | [12] 42.5 nM | [14] 531 nM and 163 nM
inactive: [6] | [7] | [9] | [10] | [11] | [13] | [15]
841 nM (active) and inactive: [8]

O=C(CCCN1CCC2(CC1)C(=O)NCN2c1ccccc1)c1ccc(F)cc1
inactive: [16] | [7] | [11] | [13]
active: [1] 29.8 µM | Aromatase (Homo sapiens) 29.8 µM

COP(=O)(OC)SCn1c(=O)oc2cc(Cl)cnc21
active: [16] 49 µM | [8] 48.6 µM | Aromatase (Homo sapiens) 19.3 µM
inactive: [4] | [6] | [7] | [10] | [11] | [12] | [13] | [17] | [15]

CCOC(=O)CC(=O)CCl
active: [1] 61.1 µM | [2] 19.3 µM | [3] 24.3 µM | [9] 61.1 µM | [10] 61.1 µM | Aromatase (Homo sapiens) 30.6 µM
not listed: [5] | [14] | [16] | [18] | [19]
inactive: all other assays above

BrCBr
not listed: [1] | [2] | [3] | [5] | [6] | [8] | [19]
inactive: all other assays above

CCC(C)(C)C(=O)OC1=C(c2ccc(Cl)cc2Cl)C(=O)OC12CCCCC2
active: [10] 54.5 µM | [17] 54.5 µM
not listed: [1] | [2] | [3] | [5] | [9] | [14] | [18]
inactive: all other assays above

COC(=O)N(C(=O)N1CO[C@@]2(C(=O)OC)Cc3cc(Cl)ccc3C2=N1)c1ccc(OC(F)(F)F)cc1
active: [1] 6.63 µM | [2] 14.8 µM | [3] 9.36 µM | [5] 6.69 µM | [8] 23.5 µM | [10] 11.8 µM | [18] 47.3 µM [cytotoxic]
not listed: [13] | [16] | Aromatase (Homo sapiens) | [17] | [19]
inactive: all other assays above

C[C@H]1O[C@@H](O[C@H]2[C@@H](O)C[C@H](O[C@H]3[C@@H](O)C[C@H](O[C@H]4CC[C@@]5(C)[C@H](CC[C@@H]6[C@@H]5CC[C@]5(C)[C@@H](C7=CC(=O)OC7)CC[C@]65O)C4)O[C@@H]3C)O[C@@H]2C)C[C@H](O)[C@@H]1O
active: [1] 422 nM and 388 nM | [2] 473 nM and 218 nM | [3] 473 nM and 308 nM | [4] 95.2 nM and 22 nM | [5] 425 nM and 124 nM | [12] 33.8 nM and 19.6 nM | [14] 548 nM
not listed: [6] | [16] | [17] | [18] | [19]
inactive: all other assays above

CCN(CC)c1c([N+](=O)[O-])cc(C(F)(F)F)c(N)c1[N+](=O)[O-]
active: [1] 19.3 µM | [3] 17.2 µM | [5] 43.6 µM | [13] 38.9 µM [inconclusive] | Aromatase (Homo sapiens) 34.4 µM
not listed: [2] | [4] | [12] | [14] | [17] | [18]
inactive: all other assays above

Cc1ccc(OP(=O)(Oc2ccccc2)Oc2ccccc2)cc1
active: [17] 3.91 µM
not listed: [1] | [2] | [3] | [5] | [7] | [12] | [18] | [19]
inactive: all other assays above

CCOc1cc(C(C)(C)C)ccc1C1COC(c2c(F)cccc2F)=N1 (stereo not drawn)
active: [1] 26.3 µM | [2] 23.4 µM | [3] 11.7 µM | [9] 18.6 µM | [10] 16.6 µM | Aromatase (Homo sapiens) 41.6 µM
inactive: [4] | [19] | [6] | [7] | [12] | [13] | [14] | [15]

CCCCCCCCCBr
not listed: [1] | [5] | [6] | [8] | [18] | [19]
inactive: all other assays above

Oc1c(Cl)c(Cl)cc(Cl)c1Cl
active: [1] 66.7 µM | [10] 23.7 µM | [14] 74800 nM
inactive: [16] | [6] | [11] | [13]

Clc1ccc(CCC(Cn2ccnc2)Sc2c(Cl)cccc2Cl)cc1 (stereo not drawn)
inactive: [16] | [4] | [7] | [9] | [11] | [12] | [14] | [15]
active: [1] 12.7 µM | Aromatase (Homo sapiens) 12.7 µM

S=C=Nc1cccc2ccccc12
active: [2] 60.5 µM | [5] 48.5 µM | Aromatase (Homo sapiens) 27 µM
not listed: [1] | [3] | [8] | [14] | [17] | [18] | [19]
inactive: all other assays above
